High-throughput results deposited in PubChem BioAssay by National Center for Advancing Translational Sciences (NCATS).
Tau fibril FP = inhibitors of human tau fibril formation. Potency, µM (doses to about 57.7 µM), usual class: inhibitors. 0.39% of 280,000 active. AID 1468. K18 P301L tau heparin fibrillization, Alexa594 FP, 6 h. P10636; active = well fitted curve in the direction sought with a large enough effect; inconclusive = small, poorly fitted or top-dose-only effect, or another doubt; inactive = no such curve, though single readings can be large; an effect the other way counts as inactive or inconclusive; note: nearly all actives have a fitted effect of over 55% in size
Target sequence (P10636 561-689 P618L limits assumed): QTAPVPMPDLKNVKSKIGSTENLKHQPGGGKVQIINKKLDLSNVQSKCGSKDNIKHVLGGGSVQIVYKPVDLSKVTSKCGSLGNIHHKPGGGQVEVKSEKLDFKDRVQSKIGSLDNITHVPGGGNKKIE
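FP of Alexa 594-tau after heparin (20 uM) induction. Substrate: human K18 P301L, 15 uM unlabeled, 0.24 uM labeled. Buffer 100 mM sodium acetate pH 7. 6 hr, 37 C.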
Tau fibril ThT = inhibitors of human tau fibril formation, thioflavin T binding. P10636. recombinant tau K18 P301L, heparin-induced fibrillization, ThT fluorescence. Potency, µM (titrated, usually from 57.4 µM), usual class: inhibitors. 2.1% of 270,000 active. AID 1460; active = well fitted curve in the direction sought with a large enough effect; inconclusive = small, poorly fitted or top-dose-only effect, or another doubt; inactive = no such curve, though single readings can be large; an effect the other way counts as inactive or inconclusive; note: nearly all actives have a fitted effect of over 55% in size
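Heparin-induced (20 uM) aggregation of recombinant human K18 P301L tau, 15 uM unlabeled with 0.24 uM labeled, pH 7 acetate buffer, 6 hr at 37 C with compound. Fibrils quantified by 30 uM ThT fluorescence after 1 hr ambient incubation.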
Tau fluor counter = counter-screen for tau fibril formation inhibitors; AID 1463; tau K18 P301L (four-repeat tau fragment) Alexa594 fluorescence, heparin fibrillization; 0.93% of 280,000 active; Potency, µM (highest dose often 57.7 µM); active = well fitted curve in the direction sought with a large enough effect; inconclusive = small, poorly fitted or top-dose-only effect, or another doubt; inactive = no such curve, though single readings can be large; an effect the other way counts as inactive or inconclusive; note: nearly all actives have a fitted effect of over 55% in size
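Human K18 P301L tau (15 uM unlabeled plus 0.24 uM Alexa 594-labeled, final) in 100 mM sodium acetate pH 7 was mixed with compound and 20 uM heparin and incubated 6 hr at 37 C.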
JMJD2E inh = JMJD2E (human) inhibition | JMJD2E catalytic domain, FDH-coupled NADH fluorescence (FDH is formaldehyde dehydrogenase) | 1.6% of 230,000 active | B2RXH2 | Potency, µM (top dose mostly 57.1 µM), actives largely listed as inhibitors; note: nearly all actives have a fitted effect of over 50% in size
HPGD block = inhibitors of human 15-hydroxyprostaglandin dehydrogenase (HPGD) | purified HPGD, NADH fluorescence kinetic, PGE2 substrate | AID 894 | Potency, µM, hits mostly inhibitors | 4.3% of 150,000 active
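20 nM HPGD preincubated 15 min at room temperature with compound in 50 mM Tris-HCl pH 8, 0.01% Tween 20. Started with 1 mM NAD+ and 30 uM prostaglandin E2; NADH fluorescence (360/450 nm) read 5 times over 30-s intervals, last minus first.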
ALDH1A1 inh = blocks purified human ALDH1A1 activity; P00352; Purified ALDH1A1, NADH fluorescence, propionaldehyde substrate; Potency, µM (titrated, usually from 75.3 µM), actives largely listed as inhibitors; 7.3% of 220,000 active; AID 1030
Target sequence (P00352 whole entry, looked up): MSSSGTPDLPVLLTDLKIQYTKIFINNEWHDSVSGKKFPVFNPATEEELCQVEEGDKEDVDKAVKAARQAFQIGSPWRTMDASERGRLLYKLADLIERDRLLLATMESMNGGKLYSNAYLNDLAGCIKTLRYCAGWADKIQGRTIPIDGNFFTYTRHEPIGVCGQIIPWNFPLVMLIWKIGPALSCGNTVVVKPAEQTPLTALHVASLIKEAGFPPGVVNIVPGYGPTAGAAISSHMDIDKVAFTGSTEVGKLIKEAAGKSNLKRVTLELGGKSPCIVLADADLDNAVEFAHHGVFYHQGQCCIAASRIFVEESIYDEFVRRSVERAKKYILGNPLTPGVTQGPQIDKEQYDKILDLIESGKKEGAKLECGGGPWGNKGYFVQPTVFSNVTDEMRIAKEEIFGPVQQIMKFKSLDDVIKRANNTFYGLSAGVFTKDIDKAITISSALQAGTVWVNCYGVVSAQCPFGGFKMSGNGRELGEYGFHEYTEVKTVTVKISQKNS
Hits are given with their value; [ ] = another dose, or the depositor's remark. In the library only some 9.9% were active in any assay of this set; here they are far more common. Unless noted, calls come from the whole dose curve; as a rule, active = well fitted inhibition curve with a large enough effect (not every such curve was filed as active); inconclusive = small, poorly fitted or top-dose-only effect, or another doubt; inactive = no such curve, though single readings can be large or run the other way.

`C/C(N[C@@H]1CSCC1O)=C1/C(=O)CC2[C@@H]1C2(C)C` (stereo partly specified) gave Tau fibril FP inactive, Tau fibril ThT inconclusive, Tau fluor counter inactive, JMJD2E inh inactive, HPGD block inactive and ALDH1A1 inh 8.91µM.
`CC(=O)Oc1ccc2c(=O)c(Oc3ccccc3)coc2c1OC(C)=O` gave Tau fibril FP inactive, Tau fibril ThT inconclusive, Tau fluor counter inactive, JMJD2E inh 3.5µM, HPGD block inactive and ALDH1A1 inh inactive.
`COc1cccc(NC(=O)Cn2c(=O)n(Cc3ccc(C(=O)NCc4ccc5c(c4)OCO5)cc3)c(=O)c3ccccc32)c1` gave Tau fibril FP 25µM, Tau fibril ThT inactive and Tau fluor counter inconclusive.
Screening CCOC(=O)c1c(NC(=O)c2cc3nc(-c4ccc(Br)cc4)cc(C(F)(F)F)n3n2)sc(C(C)=O)c1C returned Tau fibril FP inactive, Tau fibril ThT inactive and Tau fluor counter inactive.
COC(=O)c1ccc(NC(=O)CN2C(=O)CCC2=O)cc1 was read as Tau fibril FP inactive, Tau fibril ThT inactive, Tau fluor counter inactive, JMJD2E inh inactive, HPGD block 31.6µM and ALDH1A1 inh inconclusive.
c1ccc2c(c1)Cc1cc3cc4c(cc3nc1-2)OCO4 was read as Tau fibril FP inactive, Tau fibril ThT 3.2µM, Tau fluor counter inconclusive, JMJD2E inh inconclusive, HPGD block inconclusive and ALDH1A1 inh inconclusive.
For O=C1c2sc3nc4ccccc4n3c2C(=O)N1c1ccccc1Cl the results were Tau fibril FP inconclusive, Tau fibril ThT 28µM, Tau fluor counter inactive, JMJD2E inh inconclusive, HPGD block 14µM and ALDH1A1 inh 16µM.
Cc1ccc2[nH]c(=O)c(C(c3nnnn3CC3CCCO3)N3CCOCC3)cc2c1 (stereo unspecified) was read as Tau fibril FP inactive, Tau fibril ThT inactive, Tau fluor counter inactive, JMJD2E inh inconclusive, HPGD block inactive and ALDH1A1 inh inconclusive.
Screening CCOC(=O)CNC(=O)c1ccc2[nH]c3c(c2c1)CCCC3 returned Tau fibril FP inactive, Tau fibril ThT inactive, Tau fluor counter inactive, JMJD2E inh inconclusive, HPGD block inactive and ALDH1A1 inh inactive.
CCOC(=O)c1c(C)n(C)c2ccc(OCC(O)Cn3nc(C)cc3C)cc12 (stereo unspecified) was read as Tau fibril FP inactive, Tau fibril ThT inactive, Tau fluor counter inactive, JMJD2E inh inconclusive, HPGD block inactive and ALDH1A1 inh inactive.
Screening COC(CC(=O)NNC(=S)Nc1ccccc1)OC returned Tau fibril FP inactive, Tau fibril ThT inactive, Tau fluor counter inactive, JMJD2E inh inactive and ALDH1A1 inh inactive.
Screening O=c1cc(-c2ccc(O)cc2)oc2c(O)c(O)c(O)c(O)c12 returned Tau fibril FP inconclusive, Tau fibril ThT 14.1µM, Tau fluor counter inconclusive, JMJD2E inh 12.6µM and ALDH1A1 inh inactive.
Nc1c(C=C2C=CC(=O)C=C2)c(=O)nc2snc(SCc3ccccc3)n12 was read as Tau fibril FP inconclusive, Tau fibril ThT 7.9µM, Tau fluor counter inconclusive and JMJD2E inh inactive.
Screening O=C(/C=C/c1ccc(Cl)c(Cl)c1)n1cccn1 returned Tau fibril FP inconclusive, Tau fibril ThT 14µM, Tau fluor counter inactive, JMJD2E inh inactive, HPGD block inactive and ALDH1A1 inh inactive.
For CC1(C)CC(=O)C2=C(C1)OC(N)=C(C#N)C2c1ccoc1 (stereo unspecified) the results were Tau fibril FP inactive, Tau fibril ThT inactive, Tau fluor counter inactive, JMJD2E inh inactive and ALDH1A1 inh inconclusive.
`Cc1ccc(Cc2c(C)nc3nc(SCC(=O)NC4CCC(C)CC4)nn3c2C)cc1` (stereo unspecified) gave Tau fibril FP inactive, Tau fibril ThT inactive and Tau fluor counter inactive.
`O=[N+]([O-])c1ccccc1/C=C\C=N\N1CCN(c2ccccc2)CC1` gave Tau fibril FP inactive, Tau fibril ThT 12.6µM, Tau fluor counter inconclusive, JMJD2E inh inactive and ALDH1A1 inh inconclusive.
COc1ccccc1Nc1cc(C(=O)NC2CCCC2)c2ccccc2n1 was read as Tau fibril FP inactive, Tau fibril ThT inactive and Tau fluor counter inactive.
Screening CC(NC(N)=O)C(=O)Nc1ccc(Cl)c(S(=O)(=O)Nc2ccc(Br)cc2)c1 (stereo unspecified) returned Tau fibril FP inactive, Tau fibril ThT inactive, Tau fluor counter inactive, JMJD2E inh inactive and ALDH1A1 inh inactive.
COc1ccc(C2Nc3ccccc3C(=O)N2NS(=O)(=O)c2ccccc2)cc1OC (stereo unspecified) was read as Tau fibril FP inactive, Tau fibril ThT inactive, Tau fluor counter inactive, JMJD2E inh inconclusive and ALDH1A1 inh inconclusive.
For CC(C)(C)N1C(=O)[C@H]2[C@H]3[C@H](O)[C@H](O)C/C(=N/OC[C@@H](O)COCc4ccco4)[C@@H]3CC[C@@H]2C1=O the results were Tau fibril FP inactive[11.6 µM], Tau fibril ThT inactive[11.5 µM], Tau fluor counter inactive[11.6 µM] and ALDH1A1 inh inactive[13.5 µM].
Cc1cccc(NC(=O)CSc2ccc(-c3ccccn3)nn2)c1C was read as Tau fibril FP inactive, Tau fibril ThT inactive, Tau fluor counter inactive, JMJD2E inh inconclusive and ALDH1A1 inh inactive.
For COc1ccc(S(=O)(=O)NCc2ccco2)cc1-c1nnc2c3ccccc3c(C)nn12 the results were Tau fibril FP inactive, Tau fibril ThT inactive, Tau fluor counter inactive, JMJD2E inh inactive, HPGD block 5.01µM and ALDH1A1 inh inactive.
For COc1ccc(C(=O)O)nc1C the results were Tau fibril FP inactive, Tau fibril ThT inactive, Tau fluor counter inactive and JMJD2E inh 14µM.
For Cc1ccc(-n2c(C)cc(/C=N/NC(=O)CC3(C)OCCO3)c2C)c(C)c1 the results were Tau fibril FP inactive, Tau fibril ThT inactive, Tau fluor counter inactive, JMJD2E inh inactive, HPGD block inactive and ALDH1A1 inh 14µM.
`COc1ccc2[nH]cc(CCNc3ncncc3-c3ccc(C(=O)N(C)C)cc3)c2c1` gave ALDH1A1 inh inactive.
Cc1ccc(-c2c3c([nH]c(=S)c2C#N)CCCC3)o1 was read as Tau fibril FP inconclusive, Tau fibril ThT 22.4µM, Tau fluor counter inactive, JMJD2E inh 28.2µM, HPGD block 8.91µM and ALDH1A1 inh 7.94µM.
Cc1nnc(SCc2ccc(C(=O)O)cc2)s1 was read as Tau fibril FP inactive, Tau fibril ThT inactive, Tau fluor counter inactive, JMJD2E inh inactive, HPGD block inactive and ALDH1A1 inh inactive.
`CCOc1ccc(-c2nonc2NC(=O)c2oc3ccc(Br)cc3c2C)cc1` gave Tau fibril FP inactive, Tau fibril ThT inactive and Tau fluor counter inactive.
For COc1ccc(C2C(C#N)=C(N)OC3=C2C(=O)CC(C)(C)C3)cc1Cn1nc(C)c([N+](=O)[O-])c1C (stereo unspecified) the results were Tau fibril FP inactive, Tau fibril ThT inactive, Tau fluor counter inactive, JMJD2E inh inactive, HPGD block inactive and ALDH1A1 inh inactive.
For CCCOc1ccc(C2CC(=O)Nc3c2c(=O)n(C)c(=O)n3C)cc1OC (stereo unspecified) the results were Tau fibril FP inactive, Tau fibril ThT inactive and Tau fluor counter inactive.
